Only some compounds are listed: those with a hit (about 5.9% of all), similar ones and a draw of the others.
ALR H2O2 inh – inhibitors of human sulfhydryl oxidase ALR. AID 485317. actives 3.8% (n = 290,000). P55789. purified ALR, DTT oxidation, H2O2 HRP-luminol luminescence. inhibition, % (no concentration beside the values);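 active = mean replicate inhibition above about 79%, with every replicate also reaching it, limit read from the data; inconclusive = only one of the two criteria met; inactive = mean below limit and not every replicate reaching it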
ABHD5-PLIN5 inh – inhibitors of human ABHD5-perilipin-5 interaction. Q00G26+Q8WTS1. Split G. princeps luciferase complementation, luminescence, 4 h. inhibition, % at 4 µM. actives 0.78% (n = 360,000);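 active = inhibition above the mean inhibition across every tested compound plus 3 SD, cut at about 22% in these data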
Target sequence (Q00G26 whole entry, looked up): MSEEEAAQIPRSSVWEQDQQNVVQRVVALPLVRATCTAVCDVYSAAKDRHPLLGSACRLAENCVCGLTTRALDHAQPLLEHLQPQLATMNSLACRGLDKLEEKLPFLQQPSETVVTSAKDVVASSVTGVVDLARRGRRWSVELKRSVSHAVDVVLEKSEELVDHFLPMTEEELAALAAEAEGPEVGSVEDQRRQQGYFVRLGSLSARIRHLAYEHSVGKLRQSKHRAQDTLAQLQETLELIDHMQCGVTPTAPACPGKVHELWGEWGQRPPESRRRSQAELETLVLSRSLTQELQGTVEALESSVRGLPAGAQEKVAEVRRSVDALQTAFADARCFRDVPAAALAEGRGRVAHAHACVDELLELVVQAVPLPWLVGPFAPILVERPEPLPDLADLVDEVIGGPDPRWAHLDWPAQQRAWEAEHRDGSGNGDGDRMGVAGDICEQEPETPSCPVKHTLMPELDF
Target sequence (Q8WTS1 whole entry, looked up): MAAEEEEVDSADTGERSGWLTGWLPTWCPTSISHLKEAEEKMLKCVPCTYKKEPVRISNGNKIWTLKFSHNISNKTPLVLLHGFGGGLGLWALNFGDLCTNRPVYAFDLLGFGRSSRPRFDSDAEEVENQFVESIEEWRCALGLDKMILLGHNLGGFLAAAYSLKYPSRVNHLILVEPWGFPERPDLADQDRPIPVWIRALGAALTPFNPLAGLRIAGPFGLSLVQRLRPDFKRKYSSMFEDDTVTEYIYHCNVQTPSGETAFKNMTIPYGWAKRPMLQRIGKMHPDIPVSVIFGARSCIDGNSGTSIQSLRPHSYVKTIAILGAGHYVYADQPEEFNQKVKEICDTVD
LANA-H2B inh – blocks KSHV LANA binding to histone H2A/H2B. Q9QR71. cell-free LANA-H2A/H2B peptide, fluorescence polarization. actives 0.6% (n = 320,000). inhibition, % (concentration not given with the values); in the data active = inhibition mostly above about 10%, no sharp cut-off; inactive = mostly below about 6.7%
rCAG RNA binder – molecules binding r(CAG) RNA repeats; actives 1.3% (n = 370,000); inhibition, % at 3 µM; r(CAG) RNA repeat, TO-PRO-1 dye displacement fluorescence; AID 651821;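 active = inhibition above the plate cutoff, the mean of all test compounds on that plate plus 3 SD, cut at about 35% in these data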;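 note: higher means more dye released from RNA so lower well fluorescence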
PRMT1 FP inh – blocks human protein arginine methyltransferase 1. Q99873. recombinant PRMT1, activity-based probe fluorescence polarization. inhibition, % at 2.79 µM. actives 1.3% (n = 370,000);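 active = inhibition above about 21% made by adding two undisclosed values, limit read from the data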
Rtt109 HAT inh – blocks Candida albicans Rtt109/Vps75 acetyltransferase activity. AID 540336. inhibition, % at 34.9 µM. Q5AAJ8. purified Rtt109/Vps75, ThioGlo CoA-SH fluorescence, 4 h. actives 0.16% (n = 330,000);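 active = inhibition of at least 50% in every replicate; inconclusive = best replicate reaches 50% inhibition but some replicates fall short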
rCAG binder conf – r(CAG) RNA repeat binding, confirmation; shares compounds with rCAG RNA binder; TO-PRO-1 dye displacement fluorescence; inhibition, % at 3 µM; actives 70% (n = 4,300);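 active = inhibition above a per-plate cutoff, the mean inhibition of sample wells plus 3 SD, cut at about 35% in these data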;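 note: loss of TO-PRO-1 fluorescence as compound displaces dye from 1x1 AA loop RNA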
DNA CAG counter – disrupts DNA CAG TO-PRO-1 complex, flagging rCAG hits. shares compounds with rCAG RNA binder. d(CAG) DNA oligo TO-PRO-1 dye displacement, fluorescence. inhibition, % at 3 µM. actives 94% (n = 4,300). AID 652068;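 active = inhibition above its plate's cutoff, the mean test-well inhibition plus 3 SD, cut at about 4.8% in these data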;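 note: hits displace the dye from DNA and so lower well fluorescence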
DNA CAG DR – DNA CAG dye complex inhibition, dose response counter-screen. shares compounds with rCAG RNA binder. DNA CAG/GTC duplex TO-PRO-1 dye displacement fluorescence. IC50, µM. actives 20% (n = 250); in the data active = IC50 below about 10 µM
Hits are given with their value; - = inactive; ? = inconclusive; . = no result given.

SMILES	ALR H2O2 inh	ABHD5-PLIN5 inh	LANA-H2B inh	rCAG RNA binder	PRMT1 FP inh	Rtt109 HAT inh	rCAG binder conf	DNA CAG counter	others
O=C(COc1ccc2c(c1)oc(=O)c1ccccc12)NC(Cc1ccc(Cl)cc1)C(=O)O (stereo not drawn)	-	-	-	56	-	-	56	19
COc1ccc(/C=C2\SC(=Nc3ccccc3Cl)NC2=O)c(OC)c1	.	-	.	39	-	.	46	13
Cc1[nH]c2ccc(-c3n[nH]c(=S)n3-c3ccccc3)cc2c1C	-	-	-	-	-	-	.	.
CCNC(=O)N(C)[C@H]1C[C@H]2c3[nH]c4c(-c5ccc6c(c5)OCO6)cccc4c3CCN2C(=O)[C@H]1[C@H](C)O	.	.	.	-	-	.	.	.
COc1ccc(N=C2SC(C(=O)Nc3ccc(C(=O)O)cc3)CC(=O)N2Cc2cccs2)cc1 (stereo not drawn)	-	-	-	61	-	-	60	20
CO[C@H]([C@H](C)/C=C/N(C)C=O)[C@@H](C)C(=O)CC[C@H](C)[C@H](O)[C@H](C)[C@H]1OC(=O)/C=C/C(C)=C/C[C@H](O)C[C@@H]2C=CC[C@@H](C[C@H](OC)C(C)(O)[C@@H](OC)C[C@@H](OC)[C@@H]1C)O2 (stereo partly drawn)	.	.	.	.	-	.	.	.
CN(C)c1ccc(NC(=O)NC2CCCCN(Cc3cccc(Cl)c3)C2=O)cc1 (stereo not drawn)	.	.	.	-	-	.	.	.
Cc1[nH]c2ccccc2c1CC(=O)Nc1ccc(N(C)c2cccnc2)c(-c2cccc(Cl)c2)c1	.	.	.	-	-	.	.	.
CC1(C(=O)NS(=O)(=O)c2ccc3c(c2)CCO3)CCN1C(=O)c1ccccc1CCc1ccccc1 (stereo not drawn)	.	-	.	42	-	.	42	11
O=C(NCc1ccco1)c1cc(-c2cccs2)nc2ccccc12	-	-	-	-	-	-	.	.
N#Cc1c(Cl)nc(N/N=C/c2ccccc2)c(Cl)c1Cl	.	-	-	45	-	-	-	-
Cc1ccc(NC(=S)N(Cc2cccc(Br)c2)CC2CCC(C(=O)O)CC2)cc1Cl (stereo not drawn)	-	-	-	44	-	-	60	21	DNA CAG DR=-
CN1CC=C(c2ccccc2)N(c2ccccc2)C1=O	.	.	.	-	-	.	.	.
O=C(Nc1cccc(S(=O)(=O)N2CCCCC2)c1)c1ccccc1NS(=O)(=O)c1ccc(F)cc1	-	-	-	61	-	-	76	36
N=C1/C(=C\c2ccc(Br)o2)C(=O)N=C2SC(CC(=O)N3CCOCC3)=NN12	-	-	-	36.2	-	-	-	5.1
CSc1nc(-c2ccco2)nn1C(=O)c1ccccc1	-	-	-	-	-	-	.	.
COc1cccc(Nc2nc3ccccc3nc2NS(=O)(=O)c2cccs2)c1	-	-	-	74	-	-	88	59
CCn1c(C)nc2cc(C(=O)NNC(=S)Nc3ccc(Cl)cc3Cl)ccc21	.	-	-	57.8	-	-	48.9	16.3
CCOC(=O)CC[C@@]1(C(=O)OCC)C[C@@H](CC(=O)NCc2ccc(C)o2)C(=O)N2CCCC=C21	.	.	.	49	-	.	-	-
O=S(=O)(Nc1cccc(S(=O)(=O)N2CCCCC2)c1)c1ccc(Cl)s1	.	-	.	46	-	-	35	12
O=C(N/N=C/c1cccc(F)c1)c1cc(-c2ccco2)nc2ccccc12	-	-	-	45.2	-	-	40.8	26.2
CC(C)(C)c1ccc(CC(=O)N2CCC2(C)C(=O)NS(=O)(=O)c2ccc(Cl)s2)cc1 (stereo not drawn)	.	-	.	61.7	-	.	61.3	23.6
Cc1ccc(NC(=O)COC(=O)c2cccc(S(=O)(=O)N3CCCCCC3)c2)cc1	.	-	.	-	-	.	.	.
Cc1c(N/N=C(\C#N)C(=O)c2ccc(Cl)cc2)c(=O)n(-c2ccccc2)n1C	.	-	-	37	-	-	-	10
O=C1NC[C@H](CCCCN2C[C@H](Cc3ccccc3)N(Cc3ccccc3)C(=O)C2=O)N(CCc2ccccc2)C1=O	.	-	.	-	-	.	.	.
SMILES	ALR H2O2 inh	ABHD5-PLIN5 inh	LANA-H2B inh	rCAG RNA binder	PRMT1 FP inh	Rtt109 HAT inh	rCAG binder conf	DNA CAG counter	others
Cc1noc(NS(=O)(=O)c2ccc(NC(=O)/C=C/c3ccccc3)cc2)c1C	?	-	-	39	-	-	37	6.7
O=S1(=O)c2ccc(N3CC[C@H](O)C3)cc2O[C@@H]2CCN1C2	.	.	.	-	-	.	.	.
COc1ccc(C(=O)COC(=O)CCNS(=O)(=O)c2ccccc2)c(OC)c1	-	-	-	-	-	-	.	.
Oc1c(Br)cc(Br)c(/C=N/n2c(-c3ccccc3)n[nH]c2=S)c1Br	85	-	-	59	23	-	43	14
O=C(Cc1ccc(Cl)cc1)Nc1ccccc1N1CCN(C(=O)c2ccccc2)CC1	-	-	-	-	-	-	.	.
Cc1ccc(S(=O)(=O)N2[C@@H](c3ccc(F)cc3)C(C(=O)O)=C[C@H]2CC2CCCC2)cc1	.	-	-	51	-	-	57	17
CC1(C(=O)NS(=O)(=O)c2cccc(OC(F)F)c2)CCN1C(=O)c1ccccc1CCc1ccccc1 (stereo not drawn)	.	-	.	61	-	.	54	17
Cc1ccc(NC(=O)CSc2ccccc2)cc1S(=O)(=O)N1CCCCC1	-	-	-	-	-	-	.	.
CC1(C(=O)NCc2cccs2)CCN1CCc1ccccc1 (stereo not drawn)	.	-	.	-	-	.	.	.
O=C(Nc1ccc(S(=O)(=O)Nc2nccs2)cc1)C1=NN(c2ccccc2)C(=O)CC1	-	-	-	36	-	-	-	14
CS(=O)(=O)Nc1cccc(NC(=O)c2cccc3c(-c4ccc(F)c(F)c4)coc23)c1	.	-	.	-	-	.	.	.
COc1ccc2nc(C(c3ccc(C)cc3)n3c(-c4ccccc4Br)nc4ccccc43)[nH]c2c1 (stereo not drawn)	.	-	.	-	-	.	.	.
CCOC(=O)N(C)[C@H]1C[C@H]2c3[nH]c4cccc(-c5cccc(F)c5)c4c3CCN2C(=O)[C@H]1[C@H](C)O	.	.	.	-	-	.	.	.
O=C(NNC(=S)Nc1ccc(Br)cc1)c1ccc(N2CCOCC2)c([N+](=O)[O-])c1	-	-	-	72.6	-	-	66.8	28.1
O=C(O)/C=C/c1cn(-c2ccccc2)nc1-c1cc2ccccc2oc1=O	-	-	-	-	-	-	.	.
COc1ccc(OC)c(NC(=O)c2cc3c(=O)n4ccccc4nc3n2C)c1	.	-	-	-	-	-	.	.
CCC[C@H]1[C@@H](NC(=O)c2ccc(N(C)C)cc2)CC[C@@]23CCCN2C(=O)CCC[C@@H]13	.	.	.	.	-	.	.	.
Cc1ccc(-c2cc(C(=O)Nc3ccc(S(=O)(=O)Nc4onc(C)c4C)cc3)c3ccccc3n2)cc1	98	-	-	87	-	-	86	61
N#Cc1c(NC(=O)c2cccc(S(=O)(=O)Nc3ccc(C(=O)O)cc3)c2)sc2c1CCCC2	89	-	-	61	-	-	46	17
CCOC(=O)N1CCN(C(=O)C[C@@H]2C(=O)N(CCc3ccc(Cl)cc3)/C3=C/CCCCC[C@@]32C(=O)OCC)CC1	.	.	.	-	-	.	.	.
Cc1ccc([C@@H]2CC=C(C(=O)O)[C@H](c3ccc(Cl)cc3)N2S(=O)(=O)c2ccccc2C)cc1	.	-	-	73	-	-	70	31	DNA CAG DR=-
O=C1CCCCCCC(=O)[C@H](O)C[C@H](c2ccccc2)O1	.	-	.	-	-	.	.	.
